Laboratory results as given in paper PMC4336329 (PLoS ONE, 2015).
Among all 310,000 compounds or so, about 14,000 (4.5%) showed an effect of 50% or more. The effect is printed as a negative number. Many of the other results were omitted from the sample, so strong results are more common in it than they were.

These compounds were tested against human ether-à-go-go-related gene (hERG) potassium channel (human, UniProt Q12809) (assay: primary screen, population patch clamp on CHO cells stably expressing hERG; higher = less effect of the substance).
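Further: peak tail current of the secondary pulse compared with the same well before compound.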

Chain of human ether-à-go-go-related gene (hERG) potassium channel (Q12809 whole entry, looked up): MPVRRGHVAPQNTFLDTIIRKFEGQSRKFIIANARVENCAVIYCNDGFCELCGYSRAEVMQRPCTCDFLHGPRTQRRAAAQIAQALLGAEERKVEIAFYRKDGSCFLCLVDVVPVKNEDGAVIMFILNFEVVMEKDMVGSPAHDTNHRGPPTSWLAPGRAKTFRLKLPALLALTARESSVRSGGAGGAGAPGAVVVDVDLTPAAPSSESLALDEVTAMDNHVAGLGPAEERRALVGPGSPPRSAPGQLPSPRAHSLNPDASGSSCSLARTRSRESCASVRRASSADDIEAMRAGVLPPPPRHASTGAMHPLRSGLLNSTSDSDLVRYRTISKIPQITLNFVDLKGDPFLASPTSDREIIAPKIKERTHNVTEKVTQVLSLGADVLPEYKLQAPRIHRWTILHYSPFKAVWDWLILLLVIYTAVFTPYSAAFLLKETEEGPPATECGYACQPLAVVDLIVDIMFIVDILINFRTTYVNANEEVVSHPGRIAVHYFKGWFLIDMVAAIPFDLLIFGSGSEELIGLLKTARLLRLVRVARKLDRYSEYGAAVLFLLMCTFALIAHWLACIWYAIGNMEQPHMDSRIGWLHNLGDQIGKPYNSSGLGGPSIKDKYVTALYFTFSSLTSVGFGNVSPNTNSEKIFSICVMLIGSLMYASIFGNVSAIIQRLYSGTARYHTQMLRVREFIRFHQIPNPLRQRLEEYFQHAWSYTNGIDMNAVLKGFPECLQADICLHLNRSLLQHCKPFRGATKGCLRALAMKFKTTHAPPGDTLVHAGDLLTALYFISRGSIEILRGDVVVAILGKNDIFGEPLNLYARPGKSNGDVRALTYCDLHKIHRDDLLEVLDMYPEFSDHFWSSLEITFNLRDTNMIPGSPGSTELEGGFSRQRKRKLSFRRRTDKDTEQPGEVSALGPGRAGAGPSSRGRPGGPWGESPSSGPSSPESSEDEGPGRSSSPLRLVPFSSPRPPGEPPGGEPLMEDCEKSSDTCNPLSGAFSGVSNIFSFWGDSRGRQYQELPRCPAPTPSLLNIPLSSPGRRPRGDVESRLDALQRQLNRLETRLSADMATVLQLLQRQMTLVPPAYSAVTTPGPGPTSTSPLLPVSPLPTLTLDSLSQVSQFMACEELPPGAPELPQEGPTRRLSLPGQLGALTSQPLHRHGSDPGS

| Compound | hERG current change (%, negative = inhibition) at 10uM [%] |
| --- | --- |
| Cc1ccc(CS/C(Nc2ccccc2C)=C(\C#N)C(=O)NCc2ccco2)c(C)c1 | 9.03 |
| COc1ccc(CN2CCN(S(=O)(=O)c3ccccc3)CC2)c(OC)c1.O=C(O)C(=O)O | -63.5 |
| O=C(CSc1ccc2nnc(-c3cccnc3)n2n1)NCC1CCCO1 (stereo not shown) | -9.66 |
| Cc1nccn1CCCNC(=O)CC1C(=O)NCCN1Cc1ccccc1C(F)(F)F (stereo not shown) | 9.64 |
| CCn1cc(C(=O)N2CCN(c3ccccn3)CC2)c(=O)c2cc(S(=O)(=O)N3CCC(C)CC3)ccc21 | -55.9 |
| O=C(NCCc1ccccn1)c1cc(-c2ccccc2Cl)nc2ccccc12 | -2.8 |
| CCn1c(=O)cc(OCC(=O)NCCCN2CCC(C)CC2)c2ccccc21 | -8.39 |
| O=C(/C=C/c1ccccc1[N+](=O)[O-])OCC(=O)N1CCCC1 | 12 |
| Cc1ccccc1NC(=O)NCCCN1CCCC1 | 26.6 |
| COc1ccc(-n2c(Cc3ccccc3)nc3ccccc3c2=O)cc1 | -92.8 |
| Cc1ccc(-c2noc(CN(C(=O)CCCN3C(=O)c4ccccc4C3=O)C(C)C)n2)cc1 | -39.7 |
| CCN(C(=O)c1sc(N)c(C#N)c1C)C1CCCCC1 | 9.21 |
| Cc1ccccc1N1CCN(C2CCCN(C(=O)CCc3c(C)noc3C)C2)CC1 (stereo not shown) | -46.3 |
| S=C(NCCN1CCOCC1)Nc1ccc(Cl)cc1 | 5.48 |
| COc1ccc(Cc2noc(CN3CCCN(C4Cc5ccccc5C4)CC3)n2)cc1OC | -67 |
| CCn1nc([N+](=O)[O-])c2c(-c3nc4ccccc4o3)c(N)n(CCCOC)c2c1=O | 14.5 |
| CCOc1ccc(-c2nnc3ccc(SCc4ccc(C(=O)OC)o4)nn23)cc1 | -24.4 |
| O=C(CCCNC(=O)c1ccc(Cl)cc1)Nc1ccc(F)c(S(=O)(=O)N2CCOCC2)c1 | -33.6 |
| CC12CCC(C(=O)NCCc3ccccc3)(OC1=O)C2(C)C (stereo not shown) | 9.83 |
| CCc1ccc(NC(=S)N(CCCN2CCOCC2)Cc2ccco2)cc1 | -12.6 |
| CCOc1ccccc1NC(=O)C(c1ccccc1)N1CCN(CC(=O)N2CCOCC2)CC1 (stereo not shown) | -76.1 |
| COc1ccc(N2CCN(C(=O)CCNS(=O)(=O)c3cccs3)CC2)cc1 | -26 |
| CCOCCCN(C(=O)c1snc(C(N)=O)c1N)C(C(=O)NC1CCCC1)c1ccc(OC)cc1 (stereo not shown) | -60.5 |
| O=c1oc2ccccc2c(N2CCCC2)c1CN1CCCC1 | 13 |
| NC(=O)CSc1nnc(-c2ccc(S(=O)(=O)N3CCCCC3)cc2)n1-c1ccccc1 | -14.2 |
